Entries with a potency or affinity are not part of this list. Active and inactive are the calls of the source.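 How the source made its calls: active means viability loss whose fitted half-maximal concentration is at most twice the top valid tested dose; inconclusive means flat curve with 30 to 70% loss, or poor fit; inactive means the rest.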
Experiment: HepG2 cell cytotoxicity, dose response, cytotoxicity control, ATP luminescence, cherry-pick, set 6 (AID 1053125);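 further: negative values mean loss of viability signal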
Details: HepG2 viability, ATP luminescence (CellTiter-Glo), 72 h; series mostly up to 26 µM; activity change, negative = cytotoxicity: at the top concentration

| Structure (SMILES) | activity change, negative = cytotoxicity |
| --- | --- |
| CC1CCCCC1NC(=O)CN1C(=O)c2cccc(N)c2C1=O (centres undefined) | -3.23% (inactive) |
| Cc1ccc(O)c(NC(=S)NC(=O)COc2ccc(Br)cc2)c1 | 13.5% (inactive) |
| CC(=O)c1sc(N/N=C\c2ccc(N(C)C)cc2)nc1C | -8.39% (inactive) |
| CCN1C(=O)c2cccc3c(S(=O)(=O)N(C)C)ccc1c23 | -11.1% (inactive) |
| CC1CCN(S(=O)(=O)N2CCC(C(=O)NC3CCCC3)CC2)CC1 | -3.91% (inactive) |
| COCCNC(=O)c1cc2c(=O)n3cccc(C)c3nc2n(Cc2ccncc2)c1=N | -8.89% (inactive) |
| COc1ccc(C(=O)c2sc3nc(-c4ccc(OC)cc4)ccc3c2N)cc1 | -0.796% (inactive) |
| CCN(CC)c1ccc2cc(C(N)=O)c(=O)oc2c1 | 3.5% (inactive) |
| CCCOc1ccc(NC(=O)c2c(-c3ccccc3)noc2C)cc1 | -6.96% (inactive) |
| COc1ccc(C2C3=C(CC(C)(C)CC3=O)N(C)C3=C2C(=O)CC(C)(C)C3)cc1 | 4.57% (inactive) |
| CNNC(=S)NC1CC2CC1C1C=CCC21 (centres undefined) | -6.4% (inactive) |
| O=C(Nc1ccc2c(c1)OCCO2)c1ccc(NC(=O)C2CCCO2)cc1 (centres undefined) | -12.3% (inactive) |
| Cc1c(C(=O)NCc2cccc([N+](=O)[O-])c2)sc(=O)n1Cc1cccc(F)c1 | -4.27% (inactive) |
| O=C(CCc1c[nH]c2ccccc12)OCC(=O)c1ccccc1 | -4.54% (inactive) |
| COc1ccc(S(=O)(=O)N2CCCC2CNC(=O)C(=O)NC2CCCC2)cc1 (centres undefined) | -7.24% (inactive) |
| O=c1oc2cc(O)ccc2cc1S(=O)(=O)c1ccccc1 | -3.94% (inactive) |
| COc1cccc(N2CCN(C(=O)C3CCCN(S(=O)(=O)c4cnc[nH]4)C3)CC2)c1 (centres undefined) | 29.5% (inactive) |

| Structure (SMILES) | activity change, negative = cytotoxicity |
| --- | --- |
| Cc1cc(-n2c(=O)c(C#N)cc3c(=O)n4cccc(C)c4nc32)no1 | -6.56% (inactive) |
| COc1ccc(C2c3ccc(O)cc3Oc3ncn4nc(-c5ccccn5)nc4c32)cc1 (centres undefined) | -1.07% (inactive) |
| CCOc1ccc(S(=O)(=O)Nc2ccc(C(=O)N(CC)CC(=O)NCc3cccs3)cc2)cc1 | -9.89% (inactive) |
| CCc1ccccc1S(=O)(=O)Cc1ccc(C(=O)N2CCN(c3ccccc3OC)CC2)o1 | 12.5% (inactive) |
| COCCN1C=C(C(=O)OC)C(c2ccc(Cl)cc2)C(C(=O)OC)=C1 | -14.3% (inactive) |
| Cc1oc(/N=C/c2ccc(F)cc2)c(C#N)c1C | -4.78% (inactive) |
| Cc1nc(CCNC(=O)Cc2ccc(Cl)cc2)cs1 | -1.48% (inactive) |
| COc1ccccc1/C=N/Nc1nc(C)cc(=O)[nH]1 | -7.23% (inactive) |
| CCOc1ccccc1N=c1oc2cc(O)ccc2cc1C(=O)NCC1CCCO1 (centres undefined) | -13% (inactive) |
| Cc1cc(C)nc(SCC(=O)Nc2ccc(S(=O)(=O)Nc3onc(C)c3C)cc2)n1 | -1.5% (inactive) |
| CSc1ccc(Cl)c(C(=O)N2CCOc3ccccc32)c1 | -2.96% (inactive) |
| CC(=O)c1cc2ccc(O)cc2oc1=O | -4.29% (inactive) |
| CC(=O)c1cc2c(ccc3ccccc32)oc1=O | -0.955% (inactive) |
| O=c1c2ccccc2n(CC(O)CN2CCCCC2)c2ccccc12 (centres undefined) | 0.985% (inactive) |
| COCCNC(=S)N/N=C/c1ccc(-c2ccc([N+](=O)[O-])cc2)o1 | -8.06% (inactive) |
| Cn1c2ccccc2c(=O)c2ccc(F)cc21 | -4.04% (inactive) |
| CCOC1=NN(c2ncc(C(F)(F)F)cc2Cl)C(=O)C1 | -7.01% (inactive) |

— PubChem BioAssay AID1053125 (Broad Institute, 2014)
